# Assay results reported in the supplement of paper PMC9337992.
# ± gives the standard deviation of the averaged measurements.
# Test system: MDAMB468
# Test: cell proliferation (confluence) relative to DMSO control; higher = less growth inhibition
# Details: 5 uM; 6 d
# Method: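 Epigenetic chemical probe screen: 15 TNBC cell lines, 500 cells per well in 384-well plates, treated with 5 uM of each of 36 SGC probes for 6 d. Confluency was imaged by IncuCyte ZOOM and normalised to DMSO control wells. Four replicate wells per compound.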
row,Structure (SMILES),cell proliferation
1,c1ccc([C@@H]2C[C@H]2NC2CCNCC2)cc1,79 ± 12%
2,O=C(O)CNC(=O)c1c(O)c2ccccc2n(Cc2ccccc2)c1=O,77.3 ± 4.1%
3,COc1cc(C(=O)N2CC[C@@H](O)[C@@H](N)C2)cc2nc(-c3cc4ccccc4n3CC3CC3)n(C)c12,45.6 ± 5%
